Source: PubChem BioAssay
For some of these results: Results with a measured potency or affinity are listed apart. The source made the active and inactive calls. Unless noted, how the calls were made is not given here.

Columns and labels:
[1] = antimalarial activity against Dd2 strain (AID 2302;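 active means growth inhibition above 50% at the single 2 µM test dose, taken to imply half-maximal potency below 2 µM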;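 further: 0% = DMSO untreated growth and 100% = chloroquine plus artemisinin killed control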); conditions: P. falciparum Dd2 in RBCs, LDH growth readout, 72 h; at 2 µM; stronger effect = higher value
[2] = HepG2 cytotoxicity, primary screen, cytotoxicity control for P. falciparum antimalarial project, cell-based, ATP luminescence (AID 2303;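 active means inhibition above 50%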;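 further: 0% = DMSO wells and 100% = digitonin-killed cells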); conditions: HepG2 viability, 24-48 h, at 10 µM, stronger effect = higher value
[3] = biological target: L-lactate dehydrogenase (Plasmodium falciparum (isolate CDC / Honduras)) (UniProt Q27743); test: PfLDH activity inhibition – cell lysate, 3D7 strain, counter-screen for P. falciparum growth inhibition project (AID 2304);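 further: 0% = vehicle and 100% = reference inhibitor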; conditions: P. falciparum 3D7 crude extract, LDH APAD/NBT absorbance; at 2 µM; stronger effect = higher value
L-lactate dehydrogenase (Plasmodium falciparum (isolate CDC / Honduras)), sequence (Q27743 whole entry, looked up): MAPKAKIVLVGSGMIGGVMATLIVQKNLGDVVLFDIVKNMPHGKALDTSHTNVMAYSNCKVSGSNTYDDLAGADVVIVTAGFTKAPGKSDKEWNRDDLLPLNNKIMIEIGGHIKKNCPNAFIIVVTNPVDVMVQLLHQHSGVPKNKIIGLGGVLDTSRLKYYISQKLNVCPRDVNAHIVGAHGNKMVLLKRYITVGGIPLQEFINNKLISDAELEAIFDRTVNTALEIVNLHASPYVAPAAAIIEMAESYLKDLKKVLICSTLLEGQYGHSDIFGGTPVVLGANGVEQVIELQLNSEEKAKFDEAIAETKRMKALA

[4] = inhibition of 3D7 malaria parasite growth – strain 3D7 (AID 2306);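 further: 0% = DMSO wells and 100% = chloroquine plus artemisinin control wells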; conditions: P. falciparum 3D7 erythrocytic growth, LDH absorbance, 72 h; at 2 µM; stronger effect = higher value
[5] = biological target: Calcium-dependent protein kinase 1 (Plasmodium falciparum (isolate 3D7)) (UniProt P62344); test: PfCDPK1 kinase inhibitors, biochemical, TCAMS library (AID 1159585; cut-off not given, nearly all actives have IC50 up to about 0.98 µM;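 further: inhibitors leave more ATP so luminescence rises with inhibition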); conditions: recombinant PfCDPK1, Kinase-Glo ATP depletion luminescence
Calcium-dependent protein kinase 1 (Plasmodium falciparum (isolate 3D7)), sequence (P62344 whole entry, looked up): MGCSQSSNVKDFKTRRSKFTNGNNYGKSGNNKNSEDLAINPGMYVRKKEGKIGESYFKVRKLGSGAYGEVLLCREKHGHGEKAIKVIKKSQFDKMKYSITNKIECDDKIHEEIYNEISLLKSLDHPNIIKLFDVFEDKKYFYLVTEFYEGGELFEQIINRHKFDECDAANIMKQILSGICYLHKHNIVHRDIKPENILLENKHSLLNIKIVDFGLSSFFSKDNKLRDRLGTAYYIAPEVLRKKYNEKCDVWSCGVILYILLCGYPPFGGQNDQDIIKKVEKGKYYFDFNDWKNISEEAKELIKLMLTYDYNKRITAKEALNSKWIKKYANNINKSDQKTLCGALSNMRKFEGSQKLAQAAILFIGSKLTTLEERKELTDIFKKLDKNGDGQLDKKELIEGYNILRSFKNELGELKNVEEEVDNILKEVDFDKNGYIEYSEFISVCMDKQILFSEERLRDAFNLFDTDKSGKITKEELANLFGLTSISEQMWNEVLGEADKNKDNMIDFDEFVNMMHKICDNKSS

[6] = biological target: Plasmodium falciparum protein kinase 6 (PK6, PF3D7_1337100) (UniProt Q8IDW1); test: PfPK6 kinase inhibitors, biochemical, TCAMS library (AID 1159586); conditions: recombinant PfPK6, Kinase-Glo ATP depletion luminescence
Plasmodium falciparum protein kinase 6 (PK6, PF3D7_1337100), sequence (Q8IDW1 1-305): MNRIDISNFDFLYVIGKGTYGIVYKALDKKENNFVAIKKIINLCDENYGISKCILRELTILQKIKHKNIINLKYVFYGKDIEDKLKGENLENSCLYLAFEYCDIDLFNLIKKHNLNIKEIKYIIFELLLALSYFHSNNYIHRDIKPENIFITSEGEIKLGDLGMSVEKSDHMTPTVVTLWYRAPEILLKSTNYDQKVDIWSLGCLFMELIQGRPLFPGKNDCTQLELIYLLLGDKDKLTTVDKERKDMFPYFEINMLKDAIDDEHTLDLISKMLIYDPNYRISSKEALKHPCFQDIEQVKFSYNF

[7] = biological target: Protein kinase 7 (PK7), Plasmodium falciparum 3D7 (PF3D7_0213400) (UniProt Q7YTF7); test: inhibition of Plasmodium PK7 catalytic activity – biochemical, TCAMS antimalarial set, Kinase-Glo luminescence (AID 1159587); conditions: recombinant PfPK7, Kinase-Glo ATP depletion luminescence
Protein kinase 7 (PK7), Plasmodium falciparum 3D7 (PF3D7_0213400), sequence (Q7YTF7 1-343): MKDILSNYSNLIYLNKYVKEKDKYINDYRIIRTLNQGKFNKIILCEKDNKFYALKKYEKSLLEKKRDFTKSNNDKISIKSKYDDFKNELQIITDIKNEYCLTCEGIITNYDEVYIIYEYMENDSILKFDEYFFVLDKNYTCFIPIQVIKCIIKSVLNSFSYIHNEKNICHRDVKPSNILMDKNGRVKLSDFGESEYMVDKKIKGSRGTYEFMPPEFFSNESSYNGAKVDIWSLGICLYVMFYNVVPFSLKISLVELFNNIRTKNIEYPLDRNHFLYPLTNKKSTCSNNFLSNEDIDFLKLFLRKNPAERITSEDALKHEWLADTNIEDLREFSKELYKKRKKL

[8] = biological target: Calcium-dependent protein kinase 4 (Plasmodium falciparum (isolate 3D7)) (UniProt Q8IBS5); test: PfCDPK4 kinase inhibitors, biochemical, TCAMS library (AID 1159588; cut-off not given, nearly all actives have IC50 up to about 0.91 µM); conditions: recombinant PfCDPK4, Kinase-Glo ATP depletion luminescence
Calcium-dependent protein kinase 4 (Plasmodium falciparum (isolate 3D7)), sequence (Q8IBS5 whole entry, looked up): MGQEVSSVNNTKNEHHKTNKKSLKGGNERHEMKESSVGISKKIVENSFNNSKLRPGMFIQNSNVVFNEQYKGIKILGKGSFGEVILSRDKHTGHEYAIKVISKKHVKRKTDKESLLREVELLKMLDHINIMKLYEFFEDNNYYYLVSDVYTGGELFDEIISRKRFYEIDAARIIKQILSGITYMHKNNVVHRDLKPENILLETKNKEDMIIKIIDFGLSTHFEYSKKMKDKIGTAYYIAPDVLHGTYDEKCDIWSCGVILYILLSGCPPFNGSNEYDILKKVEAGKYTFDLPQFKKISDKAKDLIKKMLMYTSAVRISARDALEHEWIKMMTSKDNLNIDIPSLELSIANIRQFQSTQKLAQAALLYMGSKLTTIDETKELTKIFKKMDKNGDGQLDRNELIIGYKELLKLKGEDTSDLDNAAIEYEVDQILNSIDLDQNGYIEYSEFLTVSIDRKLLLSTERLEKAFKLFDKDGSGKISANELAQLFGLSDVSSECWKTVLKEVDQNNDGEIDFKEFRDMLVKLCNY

O=C(Nc1cccc(CN2CCN(C(=O)c3cccc(F)c3)CC2)c1)c1cccs1
active: growth inhibition [1] 95% | growth inhibition [4] 95%
inactive: inhibition [2] 17% | inhibition [3] 1% | outcome [5] | outcome [6] | outcome [7] | outcome [8]

CCNc1cc(C(=O)N[C@@H](Cc2ccccc2)[C@H](O)CNC2(CC)CC2)cc(N2CCCCS2(=O)=O)c1
active: growth inhibition [1] 94% | inhibition [2] 59% | growth inhibition [4] 97%
inactive: inhibition [3] 0% | outcome [5] | outcome [6] | outcome [7] | outcome [8]

Cc1cc(N2CCN(C3CCCCC3)CC2)nc2cccc(O)c12
inactive: growth inhibition [1] 37% | inhibition [2] 12% | inhibition [3] -3% | outcome [5] | outcome [6] | outcome [7] | outcome [8]
active: growth inhibition [4] 101%

O=C(Nc1cc(Cl)ccc1-n1cncn1)C1(c2ccccc2)CC1
active: growth inhibition [1] 91% | growth inhibition [4] 98%
inactive: inhibition [2] 3% | inhibition [3] -2% | outcome [5] | outcome [6] | outcome [7] | outcome [8]

COc1ccc(Nc2ncc3c(-c4ccc(NC(=O)c5cccc(C(F)(F)F)c5)cc4)c[nH]c3n2)cc1OC
active: growth inhibition [4] 89%
inactive: growth inhibition [1] 30% | inhibition [2] 26% | inhibition [3] 4% | outcome [5] | outcome [6] | outcome [7] | outcome [8]

CCCc1cc(NC2CCN(C)CC2)nc(Nc2ccc(C)cc2)n1
active: growth inhibition [4] 101%
inactive: growth inhibition [1] 20% | inhibition [2] 25% | inhibition [3] -1% | outcome [5] | outcome [6] | outcome [7] | outcome [8]

Cc1cc(F)ccc1-c1nc(NCCCNCCc2ccccc2)nc2c1ccc(=O)n2-c1c(F)cccc1F
inactive: inhibition [2] 36% | inhibition [3] -6% | outcome [5] | outcome [6] | outcome [7] | outcome [8]
active: growth inhibition [1] 100% | growth inhibition [4] 100%

Cc1cc2c(cc1C(F)(F)F)N(C(=O)Nc1cc(OCCN(C(C)C)C(C)C)cc(C(F)(F)F)c1)CC2
active: growth inhibition [1] 86% | growth inhibition [4] 100%
inactive: inhibition [2] 42% | inhibition [3] -2% | outcome [5] | outcome [6] | outcome [7] | outcome [8]

O=C(NCC1CCN(Cc2ccc3c(c2)OCCO3)C1)c1cc(-c2ccccc2F)cs1 (stereo not given)
inactive: growth inhibition [1] -1% | inhibition [2] 18% | inhibition [3] 4% | outcome [5] | outcome [6] | outcome [7] | outcome [8]
active: growth inhibition [4] 95%

COCCNCc1cccc(-c2ccc(CNC3CCN(Cc4ccccc4)CC3)cc2)c1
active: growth inhibition [1] 97% | growth inhibition [4] 100%
inactive: inhibition [2] 34% | inhibition [3] -7% | outcome [5] | outcome [6] | outcome [7] | outcome [8]

COc1cc(C(=O)NCCCN2CCN(c3cccc(Cl)c3)CC2)ccc1-c1cc2cc(Cl)c(Cl)cc2[nH]1
inactive: inhibition [2] 35% | inhibition [3] 0% | outcome [5] | outcome [6] | outcome [7] | outcome [8]
active: growth inhibition [1] 86% | growth inhibition [4] 100%

Nc1ncc(-c2ccc3[nH]ccc3c2)c2ccc(-c3ccncc3)cc12
inactive: inhibition [2] 42% | inhibition [3] -6% | outcome [5] | outcome [6] | outcome [7] | outcome [8]
active: growth inhibition [1] 100% | growth inhibition [4] 100%

CCOC(=O)c1c(CNc2ccncc2)n(C)c2cc(Br)c(OC(C)=O)cc12
inactive: inhibition [2] -3% | inhibition [3] 5% | outcome [5] | outcome [6] | outcome [7] | outcome [8]
active: growth inhibition [1] 93% | growth inhibition [4] 96%

Cn1cccc1C(=O)NCC(CCNc1cc(=O)c2ccccc2[nH]1)NCc1cc(Br)cc(Br)c1 (stereo not given)
inactive: inhibition [2] -3% | inhibition [3] -2% | outcome [5] | outcome [6] | outcome [7] | outcome [8]
active: growth inhibition [1] 52% | growth inhibition [4] 92%

CC(=O)Nc1ccc(OCCCCN(Cc2ccccc2C(F)(F)F)c2ccc(C#N)c(C(F)(F)F)c2)cc1
inactive: growth inhibition [1] 47% | inhibition [2] -3% | inhibition [3] 1% | outcome [5] | outcome [6] | outcome [7] | outcome [8]
active: growth inhibition [4] 80%

CCOc1cc2c(cc1OCC)C(c1cc(OC)c(O)cc1Cl)NCC2 (stereo not given)
inactive: inhibition [2] 15% | inhibition [3] -7% | outcome [5] | outcome [6] | outcome [7] | outcome [8]
active: growth inhibition [1] 97% | growth inhibition [4] 100%

CCOC(=O)c1cc(C(=O)OC)c2ccccn12
inactive: growth inhibition [1] 2% | inhibition [2] 44% | inhibition [3] -2% | outcome [5] | outcome [6] | outcome [7] | outcome [8]
active: growth inhibition [4] 97%

CCCCN(CCCC)CCCCNc1c2ccc(Cl)cc2nc2ccc(OC)cc12
active: growth inhibition [1] 96% | inhibition [2] 68% | growth inhibition [4] 101%
inactive: inhibition [3] 2% | outcome [5] | outcome [6] | outcome [7] | outcome [8]

Cc1cccc2[nH]c(-c3cccc(-c4cccc(NC(=O)C(C)CN(C)C)c4)c3)nc12 (stereo not given)
inactive: inhibition [2] 16% | inhibition [3] -3% | outcome [5] | outcome [6] | outcome [7] | outcome [8]
active: growth inhibition [1] 97% | growth inhibition [4] 101%

O=C(NC1CCN(Cc2ccccc2)CC1)c1cccc(Nc2nc(-c3ccccc3)cs2)c1
inactive: growth inhibition [1] 3% | inhibition [3] 3% | outcome [5] | outcome [6] | outcome [7] | outcome [8]
active: inhibition [2] 70% | growth inhibition [4] 84%
